Mito fusion act: qHTS Assay for Small Molecule Inhibitors of Mitochondrial Division or Activators of Mitochondrial Fusion. Potency, µM (titrated, usually from 46.1 µM), actives largely listed as activators. 320,000 compounds, 0.23% hits. S. cerevisiae fusion-defective mutant growth rescue, CellTiterGlo 48 h; further: nearly all actives have a fitted effect of over 45% in size
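Yeast fusion mutant, YPEG (non-fermentable carbon), compound, 48 h at 37C non-permissive; CellTiterGlo added, 10 min RT, luminescence read. Rescued growth = division inhibition.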
BRCA1 expr up: qHTS Assay to Identify Small Molecule Activators of BRCA1 Expression | MCF7-BRCA1-FFLuc reporter, luminescence, 48 h; response scale: scaled: vehicle 0%, 10 µM genistein 100% | Potency, µM (series often up to 46.1 µM), actives largely listed as activators | 380,000 compounds, 1.1% hits | AID 624202, 2012; further: nearly all actives have a fitted effect of over 80% in size
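First, MCF7-BRCA1-FFLuc cells (2000/well) attach for 2 h; next, compounds are pin-added and incubated 48 h at 37 °C; finally, luciferase reagent is added and luminescence read after 15 min.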
HEK293 tox: qHTS of GLP-1 Receptor Inverse Agonists: Cytotox Screen | HEK293 cAMP-luciferase reporter cells, luminescence, 24 h | Potency, µM (titrated, usually from 38.3 µM), usual class: inhibitors | AID 624418, 2012 | 410,000 compounds, 0.13% hits;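 further: loss of luciferase light is scored as toxicity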
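MLSMR compounds, 24 hr on cells at 37 deg C/5% CO2; luminescence after luciferase reagent (12 min RT). Inhibition counted as the undesired cytotoxic outcome.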
GLP-1R inv ag: qHTS of GLP-1 Receptor Inverse Agonists (Inhibition Mode) | Glucagon-like peptide 1 receptor (Homo sapiens), P43220 | HEK293 GLP-1R CRE-luciferase, luminescence, 24 h; GLP-1R form is constitutively active | Potency, µM (highest dose often 38.3 µM), actives largely listed as inhibitors | 410,000 compounds, 1.6% hits | AID 624417, 2012; further: nearly all actives have a fitted effect of over 55% in size
Target sequence (P43220 whole entry, looked up): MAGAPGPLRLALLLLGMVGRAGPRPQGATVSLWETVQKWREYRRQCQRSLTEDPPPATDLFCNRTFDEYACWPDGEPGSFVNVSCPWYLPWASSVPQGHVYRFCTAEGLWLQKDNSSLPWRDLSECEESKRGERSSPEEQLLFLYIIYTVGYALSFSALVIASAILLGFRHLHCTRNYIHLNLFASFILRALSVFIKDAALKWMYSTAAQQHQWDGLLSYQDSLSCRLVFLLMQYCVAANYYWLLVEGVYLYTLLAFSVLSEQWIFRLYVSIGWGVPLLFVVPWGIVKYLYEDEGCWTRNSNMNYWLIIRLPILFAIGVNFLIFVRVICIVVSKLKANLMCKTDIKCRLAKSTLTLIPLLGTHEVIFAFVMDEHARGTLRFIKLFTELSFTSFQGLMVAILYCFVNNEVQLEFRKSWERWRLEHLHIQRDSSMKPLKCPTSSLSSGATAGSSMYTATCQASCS
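Inverse agonism was detected as reduced cAMP-driven luciferase luminescence after 24 h compound treatment. The cells were HEK293 clones expressing constitutively active human GLP-1R with the reporter. Reporter-only and GPR119 cell lines served as counterscreen controls.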
GLP-1R agonist: qHTS of GLP-1 Receptor Agonists; HEK293 GLP-1R CRE-luciferase, luminescence, 4-6 h; cells express a hypersensitive GLP-1R form; Potency, µM (highest dose often 45.6 µM), hits mostly activators; 380,000 compounds, 0.007% hits; Glucagon-like peptide 1 receptor (Homo sapiens), P43220
Large screens that a line does not name were inactive. Compounds with a hit are over-represented: about 2.8% of the library has one in this group of screens. The call rests on the fitted dose curve; in most records, active means well fitted curve in the direction sought with a large enough effect; inconclusive means small, poorly fitted or top-dose-only effect, or another doubt; inactive means no such curve, though single readings can be large; an effect the other way counts as inactive or inconclusive.

Cc1ccc(C)c(Nc2cc(C)nc3ccccc23)c1	HEK293 tox inconclusive, GLP-1R inv ag 7.08µM (no result: Mito fusion act)
C(=N\NC(=Nc1ccccc1)c1ccccn1)/c1ccccn1	GLP-1R inv ag inconclusive
Cc1cccc(C)c1NC(=O)CN(C)C(C)C(=O)Nc1ccccc1-c1ccccc1 (centres undefined)	none
COc1ccc(OC)c(NC(=O)CSc2nc3n[nH]c(C)c3c(=N)n2-c2cccc(Cl)c2C)c1	Mito fusion act 6.3µM
Cc1ccc(S(=O)(=O)/N=C2\C=C(Nc3ccc(O)cc3)C(=O)c3ccccc32)cc1	HEK293 tox 2.82µM, GLP-1R inv ag 4.47µM (no result: Mito fusion act)
CCC(=O)Nc1cccc(-c2cnc3ccccc3n2)c1	BRCA1 expr up inconclusive
CC(=O)N1CCCc2cc(S(=O)(=O)N3CCN(c4ccccn4)CC3)ccc21	none
O=C(CC1CCCCC1)NCc1ccc(Cl)cc1	BRCA1 expr up 11µM, GLP-1R inv ag inconclusive
CS(=O)(=O)N(CC(=O)NCCc1ccccc1)c1cc(C(F)(F)F)ccc1Cl	GLP-1R inv ag inconclusive (no result: Mito fusion act, BRCA1 expr up, GLP-1R agonist)
Cn1nnnc1SCc1csc(Nc2ccccc2)n1	BRCA1 expr up 13µM
N/N=C1\CCCc2c1[nH]c1ccc([N+](=O)[O-])cc21	HEK293 tox inconclusive
CC(=O)c1cccc(NC(c2ccc(F)cc2)c2nnc(-c3ccccc3)o2)c1 (centres undefined)	GLP-1R inv ag inconclusive (no result: Mito fusion act)
CCCCN(CCCC)c1ncnc2c1cnn2-c1cccc(C)c1	GLP-1R inv ag inconclusive (no result: Mito fusion act, BRCA1 expr up, GLP-1R agonist)
O=C(Nc1cccc(-n2cccn2)c1)C1CCCN(Cc2cc3ccccc3[nH]2)C1 (centres undefined)	GLP-1R inv ag inconclusive
c1ccc(C2CC(c3cccs3)=NN2c2ccccc2)cc1 (centres undefined)	GLP-1R inv ag 10µM
Cc1ccc(NC(=O)COC(=O)C2=COCCO2)cc1	none
C=C(C)Cn1c(NCCOC)nc2c1c(=O)[nH]c(=O)n2C	none
COc1ccccc1CNc1nc(NCc2ccc(C)cc2C)c2sccc2n1	GLP-1R inv ag inconclusive (no result: Mito fusion act)
Cc1ccc(OCCOCCOc2cccc3cccnc23)c(Br)c1	Mito fusion act inconclusive, GLP-1R inv ag inconclusive
Cc1ccc(NC(=O)CCN2C(=O)C3CCCCC3C2=O)c(O)c1 (centres undefined)	none
CC(=O)N1c2ccc(S(=O)(=O)NCC3CCC(C(=O)N4CCCCC4)CC3)cc2CC1C (centres undefined)	none
CCOC(=O)C1=NNC(C(=O)c2ccccc2)C1c1ccc(Cl)cc1 (centres undefined)	GLP-1R inv ag inconclusive
Cc1ccc(Cl)cc1N1CCN(CCCNc2ncnc3onc(-c4ccc(Cl)cc4)c23)CC1	none (no result: Mito fusion act)
COc1ccc(OCC(O)CON2C(=O)c3ccccc3C2=O)cc1 (centres undefined)	none
N/C(Cc1cccs1)=N\OC(=O)COc1ccc(Cl)cc1Cl	BRCA1 expr up 11µM, GLP-1R inv ag inconclusive
CN1CCC(N(C)C(=O)/C=C/c2cn(-c3ccccc3)nc2-c2cccs2)CC1	HEK293 tox inconclusive, GLP-1R inv ag 5.6µM
CCCCOc1ccc(CC(N)=O)cc1	none (no result: Mito fusion act, HEK293 tox, GLP-1R inv ag, GLP-1R agonist)
COc1ccc(C2/C=C\CN(C(=O)Nc3ccccc3)CC(=O)N2Cc2ccc(F)cc2)cc1 (centres undefined)	none
N#Cc1ccc(C=NN2CCCCCC2)cc1	BRCA1 expr up 6.31µM (no result: Mito fusion act)
CC(=O)Nc1cccc(-c2ccnc3c2CC(C)(C(=O)Nc2cccc(C(F)(F)F)c2)O3)c1 (centres undefined)	GLP-1R inv ag 11µM (no result: Mito fusion act)
CN(C)/C=C/C(=O)c1ccc(Cl)cc1	none
COC(=O)Nc1nnc(/C=C/c2ccc(OC)cc2)s1	BRCA1 expr up 11.2µM
COc1ccc(C(=O)NCCn2cc(SCC(=O)Nc3nnc(C)s3)c3ccccc32)cc1	BRCA1 expr up 13µM (no result: Mito fusion act)
O=C(CSc1nc2ccccc2n1S(=O)(=O)c1ccccc1)N1CCCCC1	BRCA1 expr up 14.1µM
CC(C)CCNC(=O)c1ccc2c(c1)nc1n2CCCCC1	GLP-1R inv ag 6.3µM (no result: Mito fusion act, BRCA1 expr up, GLP-1R agonist)
Cc1ccc(N(CC(O)CN2CCCCC2)S(=O)(=O)c2ccccc2[N+](=O)[O-])cc1 (centres undefined)	none
Cc1scc(C(=O)N/N=C/c2ccc(OCC(C)C)cc2)c1C	GLP-1R inv ag 8.9µM
Cc1cc(C)c2cc(CN(CCO)C(=O)Nc3ccc(F)cc3)c(=O)[nH]c2c1	none
CCOc1ccccc1NC(=O)C1(S(=O)(=O)c2ccc(Cl)cc2)CC1	GLP-1R inv ag 7.08µM
CCC(C(=O)Nc1cc(C)nn1-c1nc(C)cc(C)n1)c1ccccc1 (centres undefined)	HEK293 tox inconclusive, GLP-1R inv ag 3.55µM
N#C/C(=C\c1ccccc1[N+](=O)[O-])c1nc(C2CC2)cs1	Mito fusion act 20µM
CCN(CC)CC#CCC(O)(c1ccccc1)c1ccccc1	GLP-1R inv ag inconclusive
CSCc1ccc(C(=O)NCc2ccc(C)cc2)cc1	none
COc1ccc(-c2nn(-c3ccccc3)cc2N)cc1	BRCA1 expr up 3.16µM
O=C(Nc1ccc(N2CCCC2)c(Cl)c1)c1ccccc1F	BRCA1 expr up 3.2µM, GLP-1R inv ag inconclusive (no result: Mito fusion act)
O=C(Nc1ccncc1)Nc1cccc(Cl)c1	GLP-1R inv ag inconclusive
COc1ccc(NC(=S)Nc2ccccn2)cc1	BRCA1 expr up 4µM, HEK293 tox inconclusive, GLP-1R inv ag inconclusive
CN(C(=O)c1cccc(NC(=O)Cc2cccc(NC(=O)C3CCCN(C(=O)C4CCC4)C3)c2)c1)C1CC1 (centres undefined)	none (no result: Mito fusion act)
CCOc1ccc(/C=C2\CCC(C3CCCC3)C2=O)cc1 (centres undefined)	BRCA1 expr up 4µM
Cc1cccc(C(=O)N[C@H](C(=O)Nc2cc(S(=O)(=O)N3CCCCC3)ccc2C)C(C)C)c1	GLP-1R inv ag 10µM
O=C(CSc1cccc[n+]1[O-])Nc1cc2c(cc1Cl)C(=O)c1ccccc1C2=O	BRCA1 expr up 10µM
CCCCOc1ccc(C(=O)N2CCCCCC2)cc1	GLP-1R inv ag inconclusive
Cc1cc(-c2ccccc2)nc(Oc2ccc(C(C)(C)C)cc2)c1S(C)(=O)=O	Mito fusion act 8.9µM, GLP-1R inv ag inconclusive
CSc1nc2sc3c(c2c(=O)n1CC(C)C)CC(C)(C)OC3	GLP-1R inv ag inconclusive
COc1ccc(NC(=O)Cc2nnc(SCC(=O)NC3=NCCS3)n2C)cc1	none
Cc1nc2ccc(C(=O)OCc3ccccc3Br)cc2nc1C	BRCA1 expr up 7.1µM, HEK293 tox inconclusive
C=CCOC(=O)C1=C(C)NC(C)=C(C(=O)OCC=C)C1/C=C/c1ccccc1	GLP-1R inv ag 5µM
CN(Cc1ccccc1)C(=O)c1csc([C@@H]2O[C@H](CO)[C@H](O)[C@H](O)[C@H]2O)n1	none (no result: Mito fusion act)
